Rows were chosen to be rich in hits. Some 6.8% of all compounds tested hit in one or more screens of this group.
MK inhibit: S. pneumoniae mevalonate kinase inhibition; purified MK, PK/LDH-coupled NADH absorbance 340 nm; inhibition, % at 10 µM; actives 0.48% (n = 65,000); AID 555;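 active means ranked among the strongest by inhibition in the single 10 µM screen, a fixed top-ranked set picked for dose follow-up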
DPM-DC inhibit: blocks S. pneumoniae diphosphomevalonate decarboxylase; purified DPM-DC, PK/LDH coupled NADH fluorescence; calls only at 10 µM; actives 0.49% (n = 65,000); AID 556;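 active means the 320 compounds with the highest percent inhibition in the single-dose primary screen, excluding strongly autofluorescent ones, cut at about 32% in these data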;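 further: kinetic rate of NADH fluorescence loss reporting ADP formed by the decarboxylase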
Autofluor 339: intrinsic fluorescence of library compounds, ex339/em460 – biochemical, MLSMR library, data from DPM-DC assay, artefact control, profiling panel. compound autofluorescence, ex339/em460 nm, NADH buffer; active compounds read high; 1 = no-compound wells, NADH background. fluorescence fold increase at 10 µM. actives 5.5% (n = 65,000). AID 709;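 active means at 10 µM, mean starting fluorescence two-fold or more over control wells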;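 further: signal is the first read of a kinetic run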
PMK inhibit: inhibitors of Streptococcus pneumoniae phosphomevalonate kinase; purified PMK, PK/LDH-coupled NADH absorbance 340 nm; inhibition, % at 10 µM; actives 0.49% (n = 65,000);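 active means top-ranked compounds by inhibition in the single 10 µM screen, taking a fixed number of the strongest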;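 further: 0% = full reaction with DMSO carrier and 100% = background rate without enzyme reaction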
A340 absorber: compounds absorbing at 340 nm; compound absorbance at 340 nm, fold over control; fold change at 10 µM; 65,000 tested, under 10 active;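 active means at 10 µM dose, initial 340 nm absorbance at least 2 fold that of control wells; inactive means change under 2 fold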;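 further: initial absorbance extrapolated from kinetic A340 decline of NADH oxidation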
NADH enzymes: inhibition of NAD/NADH coupling enzymes, library profiling; coupled PK/LDH NADH assays, four targets; IC50, µM (doses to about 10 µM), inactives show at the top dose inhibition; actives 0.02% (n = 65,000);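 active means single-dose screening hits from any of four coupled enzyme assays that gave an IC50 when retested across doses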;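 further: the DPM-DC format reads NADH fluorescence rather than 340 nm absorbance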
* hit, by the source's call.

Screening CN(C)c1nc2sc3c(c2c(=O)n1C)CC(C)(C)OC3 returned MK inhibit 10, DPM-DC inhibit inactive, Autofluor 339 1.1, PMK inhibit 10, A340 absorber 1.1 and NADH enzymes 7%.
For COc1ccccc1NC(=O)c1ccc(Br)o1 the results were MK inhibit 0, DPM-DC inhibit inactive, Autofluor 339 1, PMK inhibit 3, A340 absorber 1.1 and NADH enzymes 3%.
For C=CCN(C)CCCNC(=O)/C=N/O the results were MK inhibit 4, DPM-DC inhibit inactive, Autofluor 339 1.1, PMK inhibit 8, A340 absorber 1 and NADH enzymes 4%.
`C=CCSc1nc(N)c(C(=O)Nc2ccccc2C)cc1C(N)=O` gave MK inhibit 8, DPM-DC inhibit inactive, Autofluor 339 1.1, PMK inhibit 7, A340 absorber 1.1 and NADH enzymes 2%.
For O=C(CCN1C(=O)c2ccccc2C1=O)NC1=NCCS1 the results were MK inhibit 6, DPM-DC inhibit inactive, Autofluor 339 1, PMK inhibit 51*, A340 absorber 0.82 and NADH enzymes 19%.
For CC(C)N1C(=O)CCC1C(=O)NCc1ccccc1Cl (stereo not drawn) the results were MK inhibit 7, DPM-DC inhibit inactive, Autofluor 339 1.1, PMK inhibit 11, A340 absorber 1.1 and NADH enzymes 6%.
Screening CSc1c(C#N)c(N)c(C#N)c2c1COC(C)(C)C2 returned MK inhibit 7, Autofluor 339 2.1*, PMK inhibit 11, A340 absorber 1 and NADH enzymes 3%.
CCc1nc(-c2ccc(-c3ccc(OC)cc3)nc2OC)no1 was read as MK inhibit 0, Autofluor 339 2.1*, PMK inhibit 9, A340 absorber 1.1 and NADH enzymes 5%.
For Cc1ccc(Cn2c(=N)c(C(=O)NCc3ccco3)cc3c(=O)n4ccccc4nc32)cc1 the results were MK inhibit 0, DPM-DC inhibit inactive, Autofluor 339 1.9, PMK inhibit 17, A340 absorber 1 and NADH enzymes 6%.
Screening CCOC(=O)c1c(C)oc2ccc(O)c(CN(C)C)c12 returned MK inhibit 1, DPM-DC inhibit inactive, Autofluor 339 1, PMK inhibit 11, A340 absorber 0.99 and NADH enzymes 3%.
Screening COc1ccc(Cn2c(N)c(C#N)c3nc4ccccc4nc32)cc1OC returned MK inhibit 0, Autofluor 339 1.9, PMK inhibit 9, A340 absorber 1 and NADH enzymes 2%.
CCC(=O)N1CCc2cc(Br)cc(S(=O)(=O)N3CCN(c4ccccn4)CC3)c21 was read as MK inhibit 7, DPM-DC inhibit inactive, Autofluor 339 1.1, PMK inhibit 0, A340 absorber 1 and NADH enzymes 2%.
For CN1CCN(C(=O)c2cc3c(s2)-c2ccccc2S(=O)(=O)C3)CC1 the results were MK inhibit 1, DPM-DC inhibit inactive, Autofluor 339 1.1, PMK inhibit 9, A340 absorber 1.2 and NADH enzymes 3%.
For CCC(=O)Nc1c(C#N)c2nc3ccccc3nc2n1C1CCCCC1 the results were Autofluor 339 2.3*, PMK inhibit 9, A340 absorber 1.1 and NADH enzymes 9%.
COC(=O)c1cc2occc2n1CC(=O)Nc1ccc(OC)c(OC)c1OC was read as MK inhibit 22, DPM-DC inhibit active, Autofluor 339 1, PMK inhibit 0, A340 absorber 1 and NADH enzymes 35%.
`CCOC(=O)c1cc2c(=O)n3ccccc3nc2n(CC(C)C)c1=NC(=O)c1ccco1` gave MK inhibit 9, Autofluor 339 2.5*, PMK inhibit 0, A340 absorber 1 and NADH enzymes 3%.
For CCC(C)(C)NC(=O)C(OC(=O)c1cc2sccc2n1C)c1ccc(OC)cc1 (stereo not drawn) the results were MK inhibit 0, DPM-DC inhibit inactive, Autofluor 339 1, PMK inhibit 0, A340 absorber 1.1 and NADH enzymes 0%.
Screening O=C(CSc1ccc2nnc(-c3cccc(F)c3)n2n1)NCC1CCCO1 (stereo not drawn) returned MK inhibit 19, DPM-DC inhibit inactive, Autofluor 339 2.1*, PMK inhibit 12, A340 absorber 1 and NADH enzymes 14%.
Screening C=CCn1c(SCC(=O)OC)nc2sc3c(c2c1=O)CCN(C)C3 returned MK inhibit 2, DPM-DC inhibit inactive, Autofluor 339 1.6, PMK inhibit 5, A340 absorber 1.1 and NADH enzymes 7%.
Screening Cc1oc(-c2cc(Cl)ccc2Cl)cc1-c1nn2c(C)nnc2s1 returned MK inhibit 0, DPM-DC inhibit inactive, Autofluor 339 1.1, PMK inhibit 18, A340 absorber 1 and NADH enzymes 6%.
Screening COCCCn1c(=N)c(C(=O)NCC2CCCO2)cc2c(=O)n3cccc(C)c3nc21 (stereo not drawn) returned MK inhibit 11, Autofluor 339 2.9*, PMK inhibit 11, A340 absorber 1 and NADH enzymes 3%.
`CCOC(=O)c1cnn2c(C(F)(F)F)cc(-c3ccco3)nc12` gave MK inhibit 8, Autofluor 339 4.3*, PMK inhibit 6, A340 absorber 1.2 and NADH enzymes 7%.
`O=C1CC(c2ccco2)CC2=C1C(c1ccccc1)n1nc(C(F)(F)F)nc1N2` (stereo not drawn) gave MK inhibit 9, DPM-DC inhibit inactive, Autofluor 339 2.8*, PMK inhibit 7, A340 absorber 1.1 and NADH enzymes 12%.
For O=C(Nc1ccc2nsnc2c1)c1ccc2c(c1)OCO2 the results were MK inhibit 7, DPM-DC inhibit inactive, Autofluor 339 1.3, PMK inhibit 6, A340 absorber 1.1 and NADH enzymes 7%.
For O=C(OCC(F)(F)C(F)F)c1ccccc1C(=O)Oc1ccc(F)cc1F the results were MK inhibit 5, DPM-DC inhibit inactive, Autofluor 339 1.1, PMK inhibit 14, A340 absorber 1 and NADH enzymes 6%.
C=CCn1c(=N)c(C(=O)NCCCOC)cc2c(=O)n3cccc(C)c3nc21 was read as MK inhibit 0, Autofluor 339 2.3*, PMK inhibit 0, A340 absorber 1.1 and NADH enzymes 0%.
`CCCCn1c(NC(C)=O)c(C#N)c2nc3ccccc3nc21` gave MK inhibit 11, Autofluor 339 3.8*, PMK inhibit 15, A340 absorber 1.1 and NADH enzymes 13%.
For CCn1c(=O)c2cc(C(=O)NCc3cccs3)sc2c2ccccc21 the results were MK inhibit 0, DPM-DC inhibit inactive, Autofluor 339 1.8, PMK inhibit 7, A340 absorber 1.1 and NADH enzymes 4%.

Compound activity (PubChem BioAssay)
